# The list is not random: actives were taken first. Their share in the collection is about 4.6%.
# D1 antagonist: human D1 dopamine receptor antagonism. 360,000 compounds, 3.2% hits. P21728. activity change, negative = inhibition, % at 10 µM. HEK293 TREx D1 cells, calcium flux, dopamine EC80; active compounds read low; in the data active = activity change below about -30%
#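 Tetracycline-induced HEK293 T-REx cells with force-coupled D1 receptor were loaded with a no-wash calcium dye. Compound was added after a 10 s baseline and read kinetically for 180 s; EC80 dopamine was then added and calcium flux followed another 180 s.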
# D1 potentiator: enhances dopamine response at the human D1 receptor; P21728; potentiation, % at 10 µM; HEK293 TREx D1 cells, calcium flux, dopamine EC20 potentiation; 360,000 compounds, 0.036% hits; in the data active = potentiation above about 30%
# TRHR enhancer: allosterically enhances the human TRH receptor; P34981; TRHR cells, fluo-8 calcium fluorescence, EC20 TRH enhancement; enhancement, % at 2 µM; 360,000 compounds, 0.66% hits; in the data active = enhancement above about 30%
# Target sequence (P34981 whole entry, looked up): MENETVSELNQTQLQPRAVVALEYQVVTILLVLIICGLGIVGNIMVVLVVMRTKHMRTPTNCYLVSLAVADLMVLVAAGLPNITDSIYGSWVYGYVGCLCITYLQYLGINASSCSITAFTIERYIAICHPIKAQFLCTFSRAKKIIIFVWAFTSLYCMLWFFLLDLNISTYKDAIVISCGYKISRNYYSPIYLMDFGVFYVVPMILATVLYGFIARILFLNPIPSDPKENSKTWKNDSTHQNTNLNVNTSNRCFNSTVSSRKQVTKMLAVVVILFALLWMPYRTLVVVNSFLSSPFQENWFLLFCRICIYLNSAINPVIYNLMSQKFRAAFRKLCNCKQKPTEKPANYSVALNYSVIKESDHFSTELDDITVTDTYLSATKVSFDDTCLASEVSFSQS
#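 Enhancer read-out: after compound pinning and an initial kinetic agonist-mode read, an EC20 of TRH (10 nM final) was injected and fluo-8 calcium signal (Ex 480/Em 530) followed at 1 s/cycle for 100 cycles in TRHR-expressing cells.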
# Epigenetic reg: regulators of epigenetic silencing causing reporter derepression in mouse cells; Potency, µM (titrated, usually from 53.9 µM), actives largely listed as activators; 280,000 compounds, 0.2% hits; murine LDR cells, GFP reporter derepression, 30 h; active = well fitted activation curve with a large enough effect; inconclusive = small, poorly fitted or top-dose-only effect; note: nearly all actives have a fitted effect of over 60% in size
#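 Murine LDR cells carrying a silenced, genomically integrated CMV-driven GFP reporter were exposed to compound for 30 hours at 37 C. After PBS washes, GFP-positive cells (20–120 um objects) were counted by laser-scanning microplate cytometry.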
# D1 ag: activates the human D1 dopamine receptor. P21728. HEK293 T-REx D1 cells, calcium flux, agonist mode. activation, % at 2 µM. 360,000 compounds, 1% hits
#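 Inducible HEK293 T-REx D1 cells, force-coupled to calcium signalling, were plated at 4000 cells/well with tetracycline and held overnight at 30 C. After no-wash calcium dye loading, compound-evoked calcium rise over 180 s flagged agonists.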
# TRHR ag: agonists of human TRH receptor; P34981; TRHR cells, calcium flux fluo-8, FDSS agonist mode; activation, % at 2 µM; 360,000 compounds, 0.18% hits; AID 493084
#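 Steps: seed TRHR cells overnight; add fluo-8 no-wash Ca dye, RT 30 min–1.5 h; record 10 s baseline; pin-transfer compounds; monitor fluorescence 1 cycle/s for the agonist window. Calcium increases flag candidate agonists.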
# A number is an active result; – = inactive; ? = inconclusive; · = not tested or not shown; ! = repeats disagree; [ ] = remark or other dose. Cut-off read from the data, not from the text of the source, unless noted: active = activation above about 30%; inactive = the rest.
SMILES,D1 antagonist,D1 potentiator,TRHR enhancer,Epigenetic reg,D1 ag,TRHR ag
CCCCn1nnc(NC(=O)c2cc3ccccc3o2)n1,-36,–,–,–,–,–
CC1=C(C)CC(C(=O)NCCCN2CCCC2=O)C(C(=O)O)C1 (centres undefined),–,–,–,·,–,–
COc1ccc2ccccc2c1/C=N/NC(=O)c1ccc(C)nc1,–,–,–,·,–,–
Cc1ccc(NC(=O)Nc2ccon2)cc1Cl,-30.8,–,–,·,–,–
Cc1ccc(OCCN2CCN(c3nc(NCc4ccco4)c4ccccc4n3)CC2)cc1,-33,–,–,–,–,–
O=S(=O)(Nc1cc(S(=O)(=O)N2CCCC2)ccc1O)c1ccc(Cl)s1,–,–,–,·,–,–
CCc1ccc(C(=O)c2cn(CC(=O)Nc3cc(F)ccc3F)c3nc(C)ccc3c2=O)cc1,–,–,–,20µM,–,–
O=C(c1cccc(S(=O)(=O)N2CCOCC2)c1)N(CCO)Cc1ccccc1,-32.7,–,–,–,–,–
C=CCn1c(SCCC)nc(O)cc1=O,–,–,–,–,128,–
O=C1CCC(=O)N1CN(Cc1ccco1)CN1C(=O)CCC1=O,-77.4,–,–,–,–,–
CCOc1ccc(C(=O)Nc2c(C(=O)Nc3ccccc3OC)oc3ccccc23)cc1OCC,–,–,–,–,–,–
Cc1ccc(-c2nc(Nc3ccc(O)cc3)c3ccccc3n2)cc1,–,–,–,·,–,–
Cc1ccsc1CCN1C(=O)N(c2ccc(F)cc2)C(=O)C1CC(=O)Nc1ccccc1 (centres undefined),-30.5,–,–,–,–,–
COc1ccc(-c2cc(C(=O)Nc3c(C)nn(Cc4ccccc4Cl)c3C)no2)cc1OC,-39.9,–,–,–,–,–
OC[C@H]1O[C@@H](n2cnc3c(N[C@H]4C[C@H]5CC[C@@H]4C5)ncnc32)[C@H](O)[C@@H]1O,·,·,·,–,·,·
CCN(CC)S(=O)(=O)c1ccc2c(c1)c(=O)c(C(=O)N1CCc3ccccc3C1)cn2C,-37.5,–,–,–,–,–
COc1ccc(Br)cc1CSC(=N)N,–,–,–,–,–,–
COc1ccc(NC(=O)CN(c2ccc([N+](=O)[O-])cc2)S(=O)(=O)c2ccccc2)cc1,–,–,–,–,32.7,–
Cc1ccccc1-n1nnnc1SCC(=O)Nc1ccc(N2CCN(C)CC2)cc1,-77.0,–,–,·,–,–
Cc1ccccc1NC(=O)Cn1c(SCC(=O)Nc2ccc(F)cc2)nc2ccccc21,-80,–,–,–,–,–
COc1ccc(C(=O)NC2CC2)cc1OC1CCN(Cc2ccc(NC(C)=O)cc2)CC1,–,–,–,·,–,–
COCc1nc2ccccc2n1Cc1ccc(C(C)(C)C)cc1,–,–,–,–,–,–
O=C(CCN1C(=O)COc2ccccc21)NCCCN1CCN(c2ccccc2F)CC1,-39.8,–,–,–,–,–
CC(=O)Nc1ccc(Nc2cc(C)nc3c(-c4ccccc4)cnn23)cc1,-40.2,–,–,–,–,–
CCO[C@@H]1OC(C(=O)NC2CC2)=C[C@H](c2ccc(Br)cc2)[C@H]1CCCO,–,–,–,–,–,–
SMILES,D1 antagonist,D1 potentiator,TRHR enhancer,Epigenetic reg,D1 ag,TRHR ag
Cc1cc(C)nc(/N=C(\N)Nc2cccc([N+](=O)[O-])c2)n1,–,–,–,–,34,–
O=C(c1ccc(COc2ccc(Cl)cc2)o1)N1CCN(Cc2ccc3c(c2)OCO3)CC1,-43,–,–,–,–,–
N#Cc1c(C(F)(F)F)cc(-c2cccs2)nc1SCC(=O)Nc1cccc(Cl)c1,–,–,–,–,47,–
O=S(=O)(c1ccccc1)N1CCN(S(=O)(=O)c2ccc3c(c2)OCCO3)CC1,–,–,–,·,–,–
Cc1ccc(Cl)cc1-n1nnc(-c2nc(-c3ccc4c(c3)OCO4)no2)c1C,–,–,–,–,–,–
Cc1nc2ccccc2n1CCc1nc2c3ccccc3nc(SCC(=O)Nc3ccc(C(C)C)cc3)n2n1,–,–,–,–,–,–
Cc1c(C(=O)OC2CCCC2)[nH]c2c1C(=O)CC(c1ccc(C(C)(C)C)cc1)C2 (centres undefined),-31,–,–,–,–,–
Cc1cc(CN2CCCCC2C(=O)Nc2ccc(Oc3cccnc3)cc2)oc1C (centres undefined),-33.0,–,–,·,–,–
CCn1c(=O)c2sccc2n2c(CCCC(=O)N3CCN(c4ccc(F)cc4)CC3)nnc12,–,–,–,–,–,–
O=C(O)CCc1ccc(-c2ccc(F)cc2)n1NC(=O)c1ccco1,-88.1,–,–,–,–,–
COc1ccc(-n2nc3cc(C)c(NC(=O)c4ccc(-c5ccc(Cl)cc5)o4)cc3n2)cc1,–,–,–,–,–,–
CCCN(CCC)CC(O)Cn1cc(/C=C/C(=O)c2ccc(OC)cc2)c2ccccc21 (centres undefined),-41,–,–,–,128,–
CCC(C)c1ccc(NC(=O)Nc2cccnc2)cc1 (centres undefined),-30.3,–,–,·,–,–
Cc1ccccc1-c1nnc(SCC(=O)N2CCCc3ccccc32)o1,–,–,–,–,–,–
C[C@@H](c1ccccc1)N1C(=O)[C@H]2[C@H]3[C@H](O)[C@H](O)C/C(=N/OCc4ccccc4)[C@H]3CC[C@@H]2C1=O,·,·,·,–[10.1 µM],·,·
COc1cccc(N2CCN(C(=O)c3ccc4c(Cl)c5c(nc4c3)CCCC5)CC2)c1,–,–,–,–,–,–
COc1cccc(C(c2sc3nc(-c4ccco4)nn3c2O)N2CCN(C)CC2)c1 (centres undefined),·,–,–,–,–,–
COc1ccc(CCNC(=O)CN(c2ccccc2OC)S(=O)(=O)c2ccc(C)cc2)cc1,-36.0!,–,–,–,37.1!,–
CCCCNc1nc2c(S(=O)(=O)c3ccc(C)c(C)c3)nnn2c2ccsc12,-77.3,–,–,–,–,–
CC(NC(=O)C(=O)Nc1c2c(nn1-c1ccc(F)cc1)CSC2)c1ccccc1 (centres undefined),·,–,–,–,–,–
Cc1cc(C)cc(OCC(=O)N(Cc2cccs2)c2ccc(Cl)cc2)c1,–,–,–,–,33,–
COc1cc(OC)c(-c2c3cc(O)c(=O)cc-3oc3cc(O)c(O)cc23)cc1OC,–,32,152,–,626,266
O=C(C1=C[C@H](c2csc3ccccc23)C[C@H](OCc2ccc(CO)cc2)O1)N1CCN(Cc2ccc3c(c2)OCO3)CC1,-34,–,–,–,–,–
O=C(C1=C[C@H](c2csc3ccccc23)C[C@H](OCc2ccc(CO)cc2)O1)N1CCN(Cc2ccccc2)CC1,–,–,–,–,–,–
Cc1ccccc1NC(=S)NCC1CCN(C(C)c2ccccc2)C1 (centres undefined),-36.4,–,–,–,–,–

# From PubChem
